This passage reports growth inhibition results from PubChem BioAssay (NCI).

Assay [1] is described as follows: NCI Yeast Anticancer Drug Screen. Data for the rad50 strain (AID 155).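 Further: 0% = growth of vehicle-only cultures of the same strain.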 The conditions noted are these: S. cerevisiae rad50 strain growth inhibition, stronger effect = higher value. The essentials: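 Cells are treated with compound, grown, and their growth is then scored against vehicle-only cultures of the same repair-deficient yeast strain.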
A short description of assay [2]: NCI Yeast Anticancer Drug Screen. Data for the mec2-1 strain (AID 157). Conditions: S. cerevisiae mec2-1 strain, stronger effect = higher value. The essentials: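 Vehicle-treated cultures served as reference for growth inhibition of compound-exposed mec2-1 yeast.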
Assay [3] in a line: NCI Yeast Anticancer Drug Screen. Data for the sgs1 mgt1 strain (AID 161).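 Further: 0% = growth of cultures given vehicle only.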 Conditions: S. cerevisiae sgs1 mgt1 strain, stronger effect = higher value. In a few lines:
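Read-out: growth inhibition vs vehicle controls. Cells: mutant yeast strain deficient in DNA damage repair.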

Assay [4] in a line: NCI Yeast Anticancer Drug Screen. Data for the cln2 rad14 strain (AID 165).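 Further: 0% = growth equal to vehicle treated cultures.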 Conditions: S. cerevisiae cln2 rad14 strain, stronger effect = higher value. In a few lines:
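Each compound was tested on cln2 rad14 yeast. Inhibition of growth was calculated against vehicle-exposed controls.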

Assay [5] in a line: NCI Yeast Anticancer Drug Screen. Data for the bub3 strain (AID 167). Conditions: S. cerevisiae bub3 mutant strain, stronger effect = higher value. In a few lines: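 Part of a panel of yeast mutants defective in DNA damage repair or cell cycle regulation. Each strain is grown with compound, and inhibition is calculated relative to solvent-treated cultures.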
The nature of assay [6]: NCI Yeast Anticancer Drug Screen. Data for the mlh1 rad18 strain (AID 175). Conditions: S. cerevisiae mlh1 rad18 strain growth inhibition, stronger effect = higher value. In a few lines: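 Vehicle-treated cultures served as the reference for growth inhibition in a yeast strain carrying DNA damage repair alterations exposed to each compound.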
Setting [7] is: at 5.0 µM (retest, dose inferred, filed as 0.5).
[8] abbreviates: at 50.0 µM (retest, dose inferred, filed as 5.0).

This is part of a sample that, as a whole, favours compounds with a hit. Of some 79,000 tested, about 15% had one in any assay. A number with no mark means an inactive call. Calls of active or inactive are those of the source. No stated cut-off is given here; in the data, active means growth inhibition above about 70%; inactive means the rest.

Regarding `O=C(SC(O)c1ccc(Cl)cc1)c1ccccc1` (configuration not stated), the growth inhibition in assay [1] (setting [7]) was -7%; in assay [1] (setting [8]), 58%; in assay [1] (at 50.0 µM), 79.8% (active); in assay [2] (setting [7]), -7%; in assay [2] (setting [8]), 57%; in assay [2] (at 50.0 µM) it was 74.5% (active). The growth inhibition in assay [3] (setting [7]) was -3%; in assay [3] (setting [8]), 68%; in assay [3] (at 50.0 µM), 85.3% (active); in assay [4] (setting [7]), -4%; in assay [4] (setting [8]), 58%; in assay [4] (at 50.0 µM) it was 22.9%. Moreover, the growth inhibition in assay [5] (setting [7]) was -5%; in assay [5] (setting [8]) it was 57%; in assay [5] (at 50.0 µM) it was 64.9%; in assay [6] (setting [7]) it was -8%; in assay [6] (setting [8]), 60%; in assay [6] (at 50.0 µM) it was 81.8% (active).
Turning to `COc1cc(/C=C2\CC(C)C/C(=C\c3ccc(O)c(OC)c3)C2=O)ccc1O` (configuration not stated), the growth inhibition is 84% (active) in assay [1] (setting [7]); 83% (active) in assay [1] (setting [8]); 74.5% (active) in assay [1] (at 50.0 µM); 91% (active) in assay [2] (setting [7]); 89% (active) in assay [2] (setting [8]); 83.6% (active) in assay [2] (at 50.0 µM). In addition, the growth inhibition is 92% (active) in assay [3] (setting [7]); 90% (active) in assay [3] (setting [8]); 77.7% (active) in assay [3] (at 50.0 µM); 70% (active) in assay [4] (setting [7]); 89% (active) in assay [4] (setting [8]); 81.6% (active) in assay [4] (at 50.0 µM). Also, the growth inhibition in assay [5] (setting [7]) is 91% (active); in assay [5] (setting [8]) it was 89% (active); in assay [5] (at 50.0 µM) it was 80.8% (active); in assay [6] (setting [7]) it was 84% (active); in assay [6] (setting [8]) it was 90% (active); in assay [6] (at 50.0 µM), 66.5%.
As for `C/C(=C\c1ccccc1Cl)c1ccccn1`, the growth inhibition in assay [1] (setting [7]) is 2%; in assay [1] (setting [8]) it was 67%; in assay [1] (at 50.0 µM), 86.2% (active); in assay [2] (setting [7]) it was 2%; in assay [2] (setting [8]) it was 49%; in assay [2] (at 50.0 µM) it was 89.6% (active). Further, the growth inhibition is 6% in assay [3] (setting [7]); 71% (active) in assay [3] (setting [8]); 80.7% (active) in assay [3] (at 50.0 µM); -7% in assay [4] (setting [7]); 7% in assay [4] (setting [8]); -44.5% in assay [4] (at 50.0 µM). In addition, the growth inhibition is 33% in assay [5] (setting [7]); 98% (active) in assay [5] (setting [8]); 96.8% (active) in assay [5] (at 50.0 µM); 10% in assay [6] (setting [7]); 27% in assay [6] (setting [8]); 83% (active) in assay [6] (at 50.0 µM).
Consider `C=CCOc1ccc(-c2ccccc2)cc1C(=O)NC`, for which the growth inhibition in assay [1] (setting [7]) was -9%; in assay [1] (setting [8]) it was -5%; in assay [1] (at 50.0 µM) it was 1.25%; in assay [2] (setting [7]) it was 2%; in assay [2] (setting [8]) it was -6%; in assay [2] (at 50.0 µM), 6.3%. Also, the growth inhibition in assay [3] (setting [7]) is -2%; in assay [3] (setting [8]), 20%; in assay [3] (at 50.0 µM) it was 5.1%; in assay [4] (setting [7]), -42%; in assay [4] (setting [8]) it was -5%; in assay [4] (at 50.0 µM) it was 8.95%. Moreover, the growth inhibition is -3% in assay [5] (setting [7]); 8% in assay [5] (setting [8]); 42.9% in assay [5] (at 50.0 µM); -3% in assay [6] (setting [7]); 20% in assay [6] (setting [8]); 22.1% in assay [6] (at 50.0 µM).
On to `CCCCCCCCCCCCCCCCNC(=O)/C(=C\c1ccccc1O)NC(=O)c1ccccc1`, for which the growth inhibition was 0% in assay [1] (setting [7]); 6% in assay [1] (setting [8]); 66.2% in assay [1] (at 50.0 µM); -8% in assay [2] (setting [7]); -2% in assay [2] (setting [8]); 35.1% in assay [2] (at 50.0 µM). Also, the growth inhibition was 0% in assay [3] (setting [7]); 14% in assay [3] (setting [8]); 71.7% (active) in assay [3] (at 50.0 µM); 33% in assay [4] (setting [7]); -20% in assay [4] (setting [8]); 27.3% in assay [4] (at 50.0 µM). Further, the growth inhibition in assay [5] (setting [7]) is 2%; in assay [5] (setting [8]), 8%; in assay [5] (at 50.0 µM) it was 73.7% (active); in assay [6] (setting [7]), 18%; in assay [6] (setting [8]), -6%; in assay [6] (at 50.0 µM) it was 67.6%.
In the case of `CCCC(=S)N1CCOCC1`, the growth inhibition in assay [1] (setting [7]) is -1%; in assay [1] (setting [8]) it was -2%; in assay [1] (at 50.0 µM) it was -23.9%; in assay [2] (setting [7]) it was -1%; in assay [2] (setting [8]), 1%; in assay [2] (at 50.0 µM), -4.05%. For the same molecule, the growth inhibition in assay [3] (setting [7]) is -1%; in assay [3] (setting [8]), -1%; in assay [3] (at 50.0 µM), -3.95%; in assay [4] (setting [7]), -10%; in assay [4] (setting [8]), -4%; in assay [4] (at 50.0 µM), 33.2%. Further, the growth inhibition in assay [5] (setting [7]) is -1%; in assay [5] (setting [8]), -1%; in assay [5] (at 50.0 µM), 12.4%; in assay [6] (setting [7]) it was -2%; in assay [6] (setting [8]), -3%; in assay [6] (at 50.0 µM), 26.6%.
As for `Oc1c(Br)cc(Br)c2cccnc12`, the growth inhibition in assay [1] (setting [7]) is 93% (active); in assay [1] (setting [8]), 97% (active); in assay [1] (at 50.0 µM) it was 98.7% (active); in assay [2] (setting [7]) it was 35%; in assay [2] (setting [8]) it was 97% (active); in assay [2] (at 50.0 µM) it was 98.9% (active). Further, the growth inhibition was 88% (active) in assay [3] (setting [7]); 97% (active) in assay [3] (setting [8]); 98.5% (active) in assay [3] (at 50.0 µM); 82% (active) in assay [4] (setting [7]); 97% (active) in assay [4] (setting [8]); 97.3% (active) in assay [4] (at 50.0 µM). Further, the growth inhibition was 28% in assay [5] (setting [7]); 88% (active) in assay [5] (setting [8]); 98.3% (active) in assay [5] (at 50.0 µM); 96% (active) in assay [6] (setting [7]); 96% (active) in assay [6] (setting [8]); 98.4% (active) in assay [6] (at 50.0 µM).
`Cc1cc(Cc2ccccc2Cl)ccc1O`: the growth inhibition in assay [1] (setting [7]) is -3%; in assay [1] (setting [8]) it was 99% (active); in assay [1] (at 50.0 µM), 99.2% (active); in assay [2] (setting [7]), -9%; in assay [2] (setting [8]), 100% (active); in assay [2] (at 50.0 µM), 99.6% (active). Further, the growth inhibition in assay [3] (setting [7]) is -3%; in assay [3] (setting [8]), 99% (active); in assay [3] (at 50.0 µM) it was 99.5% (active); in assay [4] (setting [7]) it was -17%; in assay [4] (setting [8]), 99% (active); in assay [4] (at 50.0 µM), 99% (active). In addition, the growth inhibition in assay [5] (setting [7]) is -6%; in assay [5] (setting [8]) it was 98% (active); in assay [5] (at 50.0 µM), 99.4% (active); in assay [6] (setting [7]), -4%; in assay [6] (setting [8]) it was 100% (active); in assay [6] (at 50.0 µM), 95.5% (active).
Regarding `Cc1c(C(=O)O)nc(C(Br)(Br)Br)[nH]c1=O`, the growth inhibition in assay [1] (setting [7]) was 6%; in assay [1] (setting [8]), 8%; in assay [1] (at 50.0 µM) it was 54.2%; in assay [2] (setting [7]), 20%; in assay [2] (setting [8]), 17%; in assay [2] (at 50.0 µM), 4.85%. Also, the growth inhibition in assay [3] (setting [7]) was 2%; in assay [3] (setting [8]), 26%; in assay [3] (at 50.0 µM), 71.3% (active); in assay [4] (setting [7]) it was 1%; in assay [4] (setting [8]), 0%; in assay [4] (at 50.0 µM) it was 14.7%. Besides, the growth inhibition is 4% in assay [5] (setting [7]); 2% in assay [5] (setting [8]); 1.5% in assay [5] (at 50.0 µM); 6% in assay [6] (setting [7]); 27% in assay [6] (setting [8]); 53% in assay [6] (at 50.0 µM).
